# Data: the supplement of paper PMC6555819
# Tests used:
# Assay in all cases: PBM binding z-score (relative to random genomic background probes); higher = stronger binding; sequences stand for … in GC…GCGATTGACAGCGTAGAATGAAGG
# [1] = system: RARb homodimer (NR concentration 270 nM)
# In short: (§1)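 Random background probes are the reference for binding z-scores. These scores derive from regression-normalized fluorescence on custom Agilent 4×180K protein-binding microarrays incubated 1 h with ligand-free nuclear receptor dimers. Binding was detected with antibodies against each partner (one per run).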
# [2] = system: RARg:RXRa (NR concentration 270 nM, RXRa partner concentration 90 nM)
# In short: as §1
# [3] = system: RARg homodimer (NR concentration 270 nM)
# In short: as §1
# [4] = system: RXRa DBDmut IVT, anti-RXR (DBD mutation: RXRa K156A/R161A, NR concentration 90 nM)
# In short: as §1
# [5] = system: RXRa homodimer (NR concentration 180 nM)
# In short: as §1
# [6] = system: THRa:RXRa (NR concentration 90 nM, RXRa partner concentration 90 nM)
# In short: as §1
# [7] = system: THRa homodimer (NR concentration 90 nM)
# In short: as §1
# [8] = system: VDR:RXRa (NR concentration 270 nM, RXRa partner concentration 90 nM)
# In short: as §1
# [9] = system: VDR homodimer (NR concentration 270 nM)
# In short: as §1
sequence,measurement,setting,value
GGAACGAGGGCATTTGAGTTGATAGCATGGCGAT,PBM binding z-score,[1],0.691
same,PBM binding z-score,[2],1.17
same,PBM binding z-score,[3],1.29
same,PBM binding z-score,[4],3.42
same,PBM binding z-score,[5],0.881
same,PBM binding z-score,[6],3.57
same,PBM binding z-score,[7],-0.202
same,PBM binding z-score,[8],4.22
same,PBM binding z-score,[9],3.57
CCTGCTAGGTCATGGTGAGCTAATCTACAGTATG,PBM binding z-score,[1],2.8
same,PBM binding z-score,[2],3.83
same,PBM binding z-score,[3],4.17
same,PBM binding z-score,[4],1.72
same,PBM binding z-score,[5],2.52
same,PBM binding z-score,[6],2.82
same,PBM binding z-score,[7],0.878
same,PBM binding z-score,[8],1.37
same,PBM binding z-score,[9],-0.0752
ACTATTAGTTGACTTAGGGCAACGGATACGACGC,PBM binding z-score,[1],0.939
same,PBM binding z-score,[2],0.643
same,PBM binding z-score,[3],1.01
same,PBM binding z-score,[4],0.466
same,PBM binding z-score,[5],0.497
same,PBM binding z-score,[6],1.47
same,PBM binding z-score,[7],0.279
same,PBM binding z-score,[8],0.248
same,PBM binding z-score,[9],-0.0346
AGAACGAGGGCACGCTGAGTTTATAGCAGAGTAG,PBM binding z-score,[1],1.45
same,PBM binding z-score,[2],2.31
same,PBM binding z-score,[3],2.32
same,PBM binding z-score,[4],2.18
same,PBM binding z-score,[5],1.5
same,PBM binding z-score,[6],2.15
same,PBM binding z-score,[7],-0.111
same,PBM binding z-score,[8],3.94
same,PBM binding z-score,[9],4.06
ATCGAAAGGTCGAGGCGAGTATAGAGAAAGGGAA,PBM binding z-score,[1],1.95
same,PBM binding z-score,[2],3.9
same,PBM binding z-score,[3],3.91
same,PBM binding z-score,[4],0.625
same,PBM binding z-score,[5],4.19
same,PBM binding z-score,[6],1.83
same,PBM binding z-score,[7],-0.512
same,PBM binding z-score,[8],2.33
same,PBM binding z-score,[9],0.276
TAGCCTAGGTCATGGTCCAGTATACCACGCGAAC,PBM binding z-score,[1],3.04
same,PBM binding z-score,[2],3.96
same,PBM binding z-score,[3],4.28
same,PBM binding z-score,[4],0.681
same,PBM binding z-score,[5],3.51
same,PBM binding z-score,[6],3.39
same,PBM binding z-score,[7],1.75
same,PBM binding z-score,[8],2.14
same,PBM binding z-score,[9],0.777
CCTGCTAGGTCAATGGTCAGCTGAAGCAGCTCGC,PBM binding z-score,[1],3.18
same,PBM binding z-score,[2],3.7
same,PBM binding z-score,[3],4.37
same,PBM binding z-score,[4],1.85
same,PBM binding z-score,[5],2.2
same,PBM binding z-score,[6],2.36
same,PBM binding z-score,[7],0.335
same,PBM binding z-score,[8],0.785
same,PBM binding z-score,[9],0.0523
TCATATAGGTAAACAGGTCAAAGTCCGTAAGTTA,PBM binding z-score,[1],2.99
same,PBM binding z-score,[2],3.2
same,PBM binding z-score,[3],2.4
same,PBM binding z-score,[4],1.54
same,PBM binding z-score,[5],3.59
same,PBM binding z-score,[6],2.27
same,PBM binding z-score,[7],0.804
same,PBM binding z-score,[8],2.87
same,PBM binding z-score,[9],1.93
TCGAGTAGGTTACCAATGGGCCATTCAGCTTTCT,PBM binding z-score,[1],0.543
same,PBM binding z-score,[2],0.598
same,PBM binding z-score,[3],0.337
same,PBM binding z-score,[4],0.37
same,PBM binding z-score,[5],0.688
same,PBM binding z-score,[6],0.184
same,PBM binding z-score,[7],-0.731
same,PBM binding z-score,[8],0.0845
same,PBM binding z-score,[9],-0.805
CGAATGAGGGCATGAGTTGATAGCAAATGCCGAT,PBM binding z-score,[1],0.499
same,PBM binding z-score,[2],1.14
same,PBM binding z-score,[3],1.58
same,PBM binding z-score,[4],2.3
same,PBM binding z-score,[5],1.03
same,PBM binding z-score,[6],1.83
same,PBM binding z-score,[7],0.345
same,PBM binding z-score,[8],1.48
same,PBM binding z-score,[9],1.33
ACAGACAGGAGAGTGAAGGTAACTCAGCTGGACG,PBM binding z-score,[1],0.0737
same,PBM binding z-score,[2],0.0775
same,PBM binding z-score,[3],0.235
same,PBM binding z-score,[4],-0.483
same,PBM binding z-score,[5],0.0394
same,PBM binding z-score,[6],0.195
same,PBM binding z-score,[7],0.113
same,PBM binding z-score,[8],-0.068
same,PBM binding z-score,[9],-0.235
TCATATAGGTAAAAGGTGAGAGTCGGTGTGGTAA,PBM binding z-score,[1],1.5
same,PBM binding z-score,[2],1.39
same,PBM binding z-score,[3],0.67
same,PBM binding z-score,[4],1.49
same,PBM binding z-score,[5],2.55
same,PBM binding z-score,[6],1.26
same,PBM binding z-score,[7],0.546
same,PBM binding z-score,[8],1.29
same,PBM binding z-score,[9],0.255
ATCTTTAGGTAACAAGTTCAGTGAAAGAGAGGAC,PBM binding z-score,[1],2.04
same,PBM binding z-score,[2],1.56
same,PBM binding z-score,[3],1.48
same,PBM binding z-score,[4],1.65
same,PBM binding z-score,[5],0.993
same,PBM binding z-score,[6],2.13
same,PBM binding z-score,[7],1.4
same,PBM binding z-score,[8],1.81
same,PBM binding z-score,[9],2.79
AGAACGAGGGCAATGAGTTAATAGCACGGGTGGC,PBM binding z-score,[1],1.08
same,PBM binding z-score,[2],1.43
same,PBM binding z-score,[3],1.51
same,PBM binding z-score,[4],1.74
same,PBM binding z-score,[5],0.7
same,PBM binding z-score,[6],0.999
same,PBM binding z-score,[7],-0.107
same,PBM binding z-score,[8],4.04
same,PBM binding z-score,[9],1.99
AGAATGAGGTTACTAAGATCAGGGAATTGCGGTC,PBM binding z-score,[1],1.12
same,PBM binding z-score,[2],1.25
same,PBM binding z-score,[3],1.15
same,PBM binding z-score,[4],1.43
same,PBM binding z-score,[5],1.98
same,PBM binding z-score,[6],2.28
same,PBM binding z-score,[7],0.919
same,PBM binding z-score,[8],1.42
same,PBM binding z-score,[9],0.836
AGAACGAGGGCGATGAGTTGATAGCACGGGTGGC,PBM binding z-score,[1],-0.239
same,PBM binding z-score,[2],-0.0988
same,PBM binding z-score,[3],0.302
same,PBM binding z-score,[4],1.06
same,PBM binding z-score,[5],0.298
same,PBM binding z-score,[6],-0.0851
same,PBM binding z-score,[7],-0.71
same,PBM binding z-score,[8],3.12
same,PBM binding z-score,[9],2.17
